Assay outcomes deposited in PubChem by National Center for Advancing Translational Sciences (NCATS).
G9a block: inhibitors of human histone lysine methyltransferase G9a; G9a H3K9 monomethylation, AlphaScreen, 2 h; Q96KQ7; 350,000 tested, 8.8% active; Potency, µM (series often up to 102 µM), inactives show at the top dose activity, negative = inhibition, usual class: inhibitors; note: % is set by controls: 0 for no effect and ±100 for the full control effect; nearly all actives have a fitted effect of over 75% in size
Target sequence (Q96KQ7 913-1193 limits assumed): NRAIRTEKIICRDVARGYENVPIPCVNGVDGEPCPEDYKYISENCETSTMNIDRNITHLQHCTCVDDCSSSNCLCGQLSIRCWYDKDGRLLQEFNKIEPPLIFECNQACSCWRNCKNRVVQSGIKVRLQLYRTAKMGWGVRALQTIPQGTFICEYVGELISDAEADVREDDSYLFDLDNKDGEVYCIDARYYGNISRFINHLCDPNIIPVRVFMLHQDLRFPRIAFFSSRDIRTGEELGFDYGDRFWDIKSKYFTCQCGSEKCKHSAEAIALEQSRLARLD
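AlphaScreen detection with an anti-monomethyl H3K9 antibody quantified product after a 2 h room-temperature reaction containing 500 nM biotinylated H3K9 peptide, 20 µM SAM and 20 nM enzyme, which had been preincubated 15 min with compound.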
BAZ2B inh: blocks human BAZ2B; AlphaScreen BAZ2B-H3K14Ac peptide displacement; Potency, µM (top dose mostly 114 µM), without a hit: top-dose activity change, negative = inhibition, usual class: inhibitors; 360,000 tested, 4.4% active; AID 504333; note: % is set by controls: 0 for no effect and ±100 for the full control effect; nearly all actives have a fitted effect of over 60% in size
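In this displacement format the biotinylated H3(5-23) peptide acetylated at Lys14 serves as ligand at 50 nM, with BAZ2B at 50 nM in PBS pH 7.4 containing 0.01% Tween-20. Donor and acceptor beads are 10 ug/mL final.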
HP1b chromo inh: blocks HP1-beta chromodomain binding to methylated histone tails; AlphaScreen HP1-beta / biotin-H3K9me3 peptide binding; 390,000 tested, 0.56% active; P83916; Potency, µM (top dose mostly 114 µM), for inactives: at the top dose activity change, negative = inhibition, most hits filed as inhibitors; note: nearly all actives have a fitted effect of over 70% in size
Target sequence (P83916 whole entry, looked up): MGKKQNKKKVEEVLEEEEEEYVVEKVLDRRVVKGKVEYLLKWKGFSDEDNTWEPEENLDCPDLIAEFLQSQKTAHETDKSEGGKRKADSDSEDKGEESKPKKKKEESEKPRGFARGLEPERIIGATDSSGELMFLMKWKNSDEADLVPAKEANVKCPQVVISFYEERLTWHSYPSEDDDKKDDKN
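HP1-beta protein (50 nM final) preincubated 30 min at room temperature with biotinylated H3(1-18)K9me3 peptide (50 nM) in PBS pH 7.4, 0.01% Tween-20, then compound added for 30 min. AlphaScreen streptavidin donor/nickel chelate acceptor beads (10 ug/mL final), 30 min dark, luminescence read.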
JMJD2A Tudor: blocks the human JMJD2A Tudor domain | 390,000 tested, 4.4% active | AID 504339 | O75164 | AlphaScreen JMJD2A-Tudor / H3K4me3 peptide binding | Potency, µM (doses to about 114 µM), inactives show at the highest dose activity change, negative = inhibition, most hits filed as inhibitors; note: % is set by controls: 0 for no effect and ±100 for the full control effect; nearly all actives have a fitted effect of over 50% in size
Sfp inh: blocks B. subtilis Sfp PPTase activity; Potency, µM, inactives show largest response in the series, negative = inhibition, actives largely listed as inhibitors; Q9F4F7; AID 1490; 310,000 tested, 3.5% active; Biochemical Sfp PPTase activity, qHTS;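 note: the enzyme is Sfp with the accession as filed and its product quenches rhodamine fluorescence; 0% = enzyme reaction without inhibitor and -100% = no enzyme wells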
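Fluorescence-quenching assay with 15 nM Sfp, 5 uM rhodamine-CoA and 12.5 uM BHQ-2-labelled ybbR peptide in pH 7.6 Hepes/MgCl2 buffer. Enzyme was pre-incubated with compound for 15 min at room temperature. Rate was taken from the 30-min fluorescence change (525/598 nm).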
* hit, by the source's call; ? = inconclusive; · = no result given; ! = a repeat was not active; [ ] = remark or other dose. This is a sample that favours compounds with a hit; in the whole collection about 12% have one here. Calls come from the whole dose curve; as a rule, active = well fitted curve in the direction sought with a large enough effect; inconclusive = small, poorly fitted or top-dose-only effect, or another doubt; inactive = no such curve, though single readings can be large; an effect the other way counts as inactive or inconclusive. Potency is the fitted concentration of half-maximal effect.

SMILES	G9a block	BAZ2B inh	HP1b chromo inh	JMJD2A Tudor	Sfp inh
CC(=C\C(=O)O)/C(=C/c1ccco1)C(=O)O	45µM*	-25%	54%	-34%	-5%
O=C1NC(=O)c2cc(Nc3ccccc3)c(Nc3ccccc3)cc21	21µM*!	·	·	·	7%
CC(C)(C)c1cc(=O)n(-c2ccccc2)[nH]1	45µM*	?	24%	-11%	?
CC(C)(C)C(=O)Nc1ccc(Sc2ccc([N+](=O)[O-])cc2)cc1	-18%[59 µM]	-9%	6%	-19%	15%
c1ccc(C2c3[nH]c4ccccc4c3CCN2Cc2cccn2-c2ccccn2)nc1 (centres undefined)	?	20µM*	-9%	?	-6%
NC(=O)C1CCCN(C(=S)NCc2ccc3c(c2)OCO3)C1 (centres undefined)	50µM*	0%	22%	-5%	15%
c1ccc(Nc2ccccc2)cc1	?	-2%	28%	-13%	·
Cc1cc(C)c(-c2csc(NC(=O)C3=COCCO3)n2)c(C)c1	?	-21%	19%	-25%	·
CSc1nnc2c(n1)c(C)nn2-c1cccc(C)c1	10µM*	28µM*	-35%	?	-16%
COC(=O)c1ccc(NC(=O)C2CCN(c3ncnc4c3nc3n4CCCCC3)CC2)cc1	8%[59 µM]	1%	6%	-14%	·
Cc1cc(N2CCN(c3ccccn3)CC2)n2cc(-c3ccccc3)nc2n1	-10%[59 µM]	-28%	-8%	-27%	-16%
CCN(CC)Cc1c(O)c(Cl)cc2c(C)cc(=O)oc12	?	56µM*	?	-33%	20%
CCCCCCSc1cccc(-c2nc3ccc(Cl)cn3c2NCCCC)c1	·	·	106%	26%	·
CC1CCN(S(=O)(=O)c2ccc(C(=O)OC(C)C(=O)NC3CCCCC3C)cc2)CC1 (centres undefined)	32µM*	-10%	20%	-7%	6%
COc1ccccc1CNc1nc(C)c(C(=O)N(C)C)s1	14µM*	-22%	?	-6%	45µM*
N#Cc1cccc(NS(=O)(=O)c2ccccc2Cl)c1	-14%[59 µM]	10%	28%	-2%	·
CCCC(=O)Nc1ccc(N2CCOCC2)cc1	-31%[12.7 µM]	8%	26%	-12%[11.4 µM]	-12%
CNc1sc(C(=O)c2ccccc2F)c(N)c1-c1nc2ccccc2s1	?	40µM*	?	50µM*	-30%
O=C(CN1CCN(Cc2ccccc2Cl)CC1)N/N=C/c1ccccn1	50µM*	2%	27%	-11%	-3%
COc1ccccc1C(=O)NC(=O)COC(=O)c1ccc(Cl)nc1	5%	7%	12%	-21%	·
Cn1nccc1C(=O)N1CCN(C23CC4CC(CC(C4)C2)C3)CC1	·	0%	44%	-14%	12%
Cc1ccc(S(=O)(=O)/N=C(/c2ccccc2)N(C)c2ccc(O)cc2)cc1	-2%	4%	26%	-18%	9%
O=C(Nc1ccc(Br)cc1)c1cccc(S(=O)(=O)Nc2ccc(Br)cc2)c1	·	·	·	·	15%
Cc1ccccc1-c1nc(SCc2cccnc2)c2c(=O)n(C)c(=O)n(C)c2n1	56µM*	-14%	6%	-11%	10%
Cc1nc2c(C)cccc2c(SC(=N)N)c1CC=C(Cl)Cl	7.9µM*	?	59%	?	?
SMILES	G9a block	BAZ2B inh	HP1b chromo inh	JMJD2A Tudor	Sfp inh
Cc1ccc2[nH]c(=O)c(CN(Cc3cccs3)Cc3nnnn3Cc3ccco3)cc2c1	·	·	5%[57 µM]	?	·
O=C(Nc1ccc(C(=O)O)cc1)/C(=C\c1ccc2c(c1)OCO2)NC(=O)c1ccc(Br)o1	2%	-4%	-13%	45µM*	6%
CC(C)CC1(C)NC(=O)N(CC(=O)N2C(C)CCCC2C)C1=O (centres undefined)	5%[12.7 µM]	-4%	27%	-5%	·
O=C1CC(/C=C/c2ccc([N+](=O)[O-])cc2)=Nc2ccccc2N1	·	?	-14%	-10%[11.4 µM]	22µM*
CCOC(=O)CSc1ccc(S(=O)(=O)N(C)C2CCCCC2)cc1[N+](=O)[O-]	?	?	-20%	56µM*	22%
Cc1occc1C(=O)NCc1ccc(C(=O)O)o1	4%[12.7 µM]	-1%	30%	-3%	50µM*
Cc1cc(C)n2nc(C(=O)Nc3ccc(N4CCOCC4)cc3)nc2n1	10µM*	-8%	35%	-6%	-7%
CN1/C(=C\C(=O)c2cccnc2)Sc2ccccc21	28µM*	-2%	49%	3%	22µM*
CCOc1ccc(NC(=O)c2cc(S(=O)(=O)N3CCN(c4ccccc4F)CC3)ccc2F)cc1	0%[59 µM]	3%	23%	-26%	·
Cc1cc(C)cc(NC(=S)NCCN(C2CCCCC2)C2CCCC2)c1	-18%[59 µM]	?	-4%[57 µM]	-20%	12%
OC(COCC1COc2ccccc2O1)CN1CCc2ccccc2C1 (centres undefined)	-15%[59 µM]	1%	28%	-2%	-19%
CCOc1cc(C#N)c(NC(=O)c2cccnc2)cc1OCC	13%	0%	19%	2%	2%
CCCCN(CC)CCNC(=O)c1cc2c(=O)[nH]c3ccccc3c2s1	-5%	-1%	-17%	-17%	15%
Cc1ccc(Nc2ccc3cc(S(=O)(=O)N4CCC(C)CC4)ccc3n2)c(Cl)c1	16µM*	-7%	55%	20%	·
O=C(Nc1ccccc1)/C(=C\c1ccccc1)NC(=O)c1ccco1	·	-2%	12%	-5%	-9%
COc1ccc(C(CNC(=O)C(CCSC)NC(=O)c2ccccc2OC)N2CCCCC2)cc1 (centres undefined)	32µM*	-26%	5%	-22%	7%
O=C(c1ccc(=O)oc1)N1CCCc2ccccc21	?	45µM*	-49%	50µM*	?
CCOC(=O)Cn1c(=O)n(CC2CCCO2)c2nc(-c3ccc(C)cc3)nc(C(N)=O)c21 (centres undefined)	4%[59 µM]	4%	24%[57 µM]	-10%	·
CN(CC(=O)Nc1cccc(F)c1)C(=O)c1csc2c1CCCC2	-18%[0.501 µM]	3%	25%	-10%	·
O=C(O)c1ccc(N=Nc2c(O)[nH]c3ccc(Br)cc23)cc1	8%[2.33 µM]	79µM*	21%	?	10µM*
CC(=O)N/C(=N\OCc1ccccc1Cl)c1nonc1NC(C)=O	-9%[59 µM]	3%	43%	2%	19%
COc1ccccc1Nc1nc(-c2ccccc2)c(CC(=O)O)s1	?	-25%	24%	-14%	·
O=C(CCCCCn1c(=O)[nH]c2ccccc2c1=O)N1CCN(Cc2ccc3c(c2)OCO3)CC1	?	-12%	-3%	-15%	-7%
CN(C)CCOc1nc(-c2ccccc2)nc2c1oc1ccccc12	?	-13%	-18%	?	-22%
COc1ccc(CC(=O)Nc2sc3c(c2C(N)=O)CCCC3)cc1	7%	-3%	44%	-25%	11%
